# Measured values taken from article PMC7862700, “An all-to-all approach to the identification of sequence-specific readers for epigenetic DNA modifications on cytosine”.
# Assays:
# Experiment in all cases: DAPPL (digital affinity profiling via proximity ligation, sequencing); 10 mM Tris-HCl pH 7.5, 50 mM NaCl, 1 mM DTT, 4% glycerol, room temperature, 30 min; GST-TFs on glutathione beads, 16-mer random dsDNA library, 0.1% formaldehyde crosslink after washing; high values mean tight binding
# Conditions in all cases: protein: recombinant; tags: N-terminal GST; dsDNA, one strand shown
# FLI1 = target: T1, FLI1 (Homo sapiens, UniProt Q01543 1-452)
# T1 sequence: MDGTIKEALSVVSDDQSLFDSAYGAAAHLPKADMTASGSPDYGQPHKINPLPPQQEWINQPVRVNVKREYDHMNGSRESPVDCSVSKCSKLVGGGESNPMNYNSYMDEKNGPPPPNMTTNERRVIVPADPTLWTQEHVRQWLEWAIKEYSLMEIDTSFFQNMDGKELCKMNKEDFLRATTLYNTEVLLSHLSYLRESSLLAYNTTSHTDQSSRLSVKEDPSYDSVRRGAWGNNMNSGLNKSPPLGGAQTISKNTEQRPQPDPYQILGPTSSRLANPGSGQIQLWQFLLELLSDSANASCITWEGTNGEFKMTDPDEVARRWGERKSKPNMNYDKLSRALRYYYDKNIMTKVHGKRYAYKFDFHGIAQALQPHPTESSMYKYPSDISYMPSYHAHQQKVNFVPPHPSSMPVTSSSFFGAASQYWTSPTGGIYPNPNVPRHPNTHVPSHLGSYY
# Procedure, shortened: (§1)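 Binding signal is given per hexamer as its read frequency for a factor divided by its frequency in the tag-only sample. GST-fused human transcription factors were expressed in yeast, captured on glutathione beads, barcoded with DNA and pooled with that sample, then incubated with 200 nmole of a 16-mer random double-stranded DNA library in Tris/NaCl/DTT/glycerol buffer for 30 min at room temperature. The pools were then washed, crosslinked, proximity-ligated, amplified by PCR and sequenced on an Illumina NextSeq500.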
# ELK1 = target: T2, ELK1 (Homo sapiens, UniProt P19419 1-428)
# T2 sequence: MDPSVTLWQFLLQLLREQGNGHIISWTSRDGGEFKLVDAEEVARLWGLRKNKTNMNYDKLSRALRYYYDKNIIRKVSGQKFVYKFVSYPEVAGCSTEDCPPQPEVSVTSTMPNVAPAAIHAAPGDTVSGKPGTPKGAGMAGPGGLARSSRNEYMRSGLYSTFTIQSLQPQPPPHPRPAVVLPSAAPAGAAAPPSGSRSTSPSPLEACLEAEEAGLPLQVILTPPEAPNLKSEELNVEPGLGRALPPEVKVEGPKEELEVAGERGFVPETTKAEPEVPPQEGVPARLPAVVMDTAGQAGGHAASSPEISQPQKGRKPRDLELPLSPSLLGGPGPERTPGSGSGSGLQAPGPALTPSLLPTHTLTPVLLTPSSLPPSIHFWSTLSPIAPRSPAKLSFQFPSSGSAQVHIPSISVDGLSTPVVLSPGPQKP
# Procedure, shortened: as §1
# GABPA = target: T3, GABPA (Homo sapiens, UniProt Q06546 1-454)
# T3 sequence: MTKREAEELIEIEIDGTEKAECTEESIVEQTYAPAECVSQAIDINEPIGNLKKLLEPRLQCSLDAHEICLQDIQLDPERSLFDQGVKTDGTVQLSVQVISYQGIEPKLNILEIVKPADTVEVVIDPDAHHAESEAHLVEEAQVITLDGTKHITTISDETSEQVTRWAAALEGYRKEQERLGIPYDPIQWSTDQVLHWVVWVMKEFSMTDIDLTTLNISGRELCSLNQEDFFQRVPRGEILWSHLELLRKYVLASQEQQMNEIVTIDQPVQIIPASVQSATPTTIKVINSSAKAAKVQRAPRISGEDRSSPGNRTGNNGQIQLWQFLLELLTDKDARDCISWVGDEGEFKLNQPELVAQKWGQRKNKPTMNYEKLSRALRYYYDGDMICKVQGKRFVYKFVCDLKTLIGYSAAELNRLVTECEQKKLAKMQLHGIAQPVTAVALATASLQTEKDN
# Procedure, shortened: as §1
# ERG = target: T4, ERG (Homo sapiens, UniProt P11308 1-479)
# T4 sequence: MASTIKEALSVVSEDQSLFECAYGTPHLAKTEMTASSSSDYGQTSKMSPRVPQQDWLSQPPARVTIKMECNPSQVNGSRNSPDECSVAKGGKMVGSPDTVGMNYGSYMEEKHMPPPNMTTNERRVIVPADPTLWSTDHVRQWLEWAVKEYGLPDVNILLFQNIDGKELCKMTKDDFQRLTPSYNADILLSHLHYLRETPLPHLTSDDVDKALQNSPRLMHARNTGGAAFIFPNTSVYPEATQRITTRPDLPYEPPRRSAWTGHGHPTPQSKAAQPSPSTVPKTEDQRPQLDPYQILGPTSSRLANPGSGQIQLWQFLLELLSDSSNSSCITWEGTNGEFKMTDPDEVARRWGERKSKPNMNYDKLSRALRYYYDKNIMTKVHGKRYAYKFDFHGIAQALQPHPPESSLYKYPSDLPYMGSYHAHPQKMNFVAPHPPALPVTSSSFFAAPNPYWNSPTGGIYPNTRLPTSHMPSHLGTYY
# Procedure, shortened: as §1
# ELF1 = ELF1 (Homo sapiens, UniProt P32519 1-619)
# Sequence of ELF1 (P32519 whole entry): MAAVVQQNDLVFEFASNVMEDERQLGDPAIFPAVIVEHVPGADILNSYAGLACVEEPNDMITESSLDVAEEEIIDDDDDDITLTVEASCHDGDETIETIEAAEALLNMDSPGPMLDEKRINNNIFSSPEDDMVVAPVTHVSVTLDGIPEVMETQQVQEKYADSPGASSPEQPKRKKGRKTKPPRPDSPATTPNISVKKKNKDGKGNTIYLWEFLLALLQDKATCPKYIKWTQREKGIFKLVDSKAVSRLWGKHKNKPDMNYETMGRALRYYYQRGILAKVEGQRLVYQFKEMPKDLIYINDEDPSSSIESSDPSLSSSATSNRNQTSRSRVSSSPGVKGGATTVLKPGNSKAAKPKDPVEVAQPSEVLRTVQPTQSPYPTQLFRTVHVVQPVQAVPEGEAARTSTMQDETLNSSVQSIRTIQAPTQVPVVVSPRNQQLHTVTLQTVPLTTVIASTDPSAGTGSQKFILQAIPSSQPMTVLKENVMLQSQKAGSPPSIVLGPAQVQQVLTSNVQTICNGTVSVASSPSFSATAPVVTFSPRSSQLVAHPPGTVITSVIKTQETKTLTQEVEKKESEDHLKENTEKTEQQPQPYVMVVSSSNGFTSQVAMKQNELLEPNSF
# Procedure, shortened: as §1
# EHF = target: T5, EHF (Homo sapiens, UniProt Q9NZC4 1-300)
# T5 sequence: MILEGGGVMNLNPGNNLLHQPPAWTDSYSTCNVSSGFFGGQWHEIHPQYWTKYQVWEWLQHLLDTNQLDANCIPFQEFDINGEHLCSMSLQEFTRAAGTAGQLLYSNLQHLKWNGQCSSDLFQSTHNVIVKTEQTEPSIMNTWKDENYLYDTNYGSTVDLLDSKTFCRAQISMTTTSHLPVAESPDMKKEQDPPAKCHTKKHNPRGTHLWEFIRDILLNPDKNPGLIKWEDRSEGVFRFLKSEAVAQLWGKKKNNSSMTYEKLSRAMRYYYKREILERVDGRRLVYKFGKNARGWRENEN
# Procedure, shortened: as §1
# SPI1 = SPI1 (Homo sapiens, UniProt P17947 1-270)
# Procedure, shortened: as §1
# SPIB = SPIB (Homo sapiens, UniProt Q01892 1-262)
# Sequence of SPIB (Q01892 whole entry): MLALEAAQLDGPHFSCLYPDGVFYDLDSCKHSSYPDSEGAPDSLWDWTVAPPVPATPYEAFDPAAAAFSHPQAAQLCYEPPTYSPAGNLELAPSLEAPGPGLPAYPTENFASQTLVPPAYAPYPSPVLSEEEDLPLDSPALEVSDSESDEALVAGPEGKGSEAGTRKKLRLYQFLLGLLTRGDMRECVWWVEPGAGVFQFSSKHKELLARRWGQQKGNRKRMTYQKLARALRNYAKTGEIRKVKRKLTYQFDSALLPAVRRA
# Procedure, shortened: as §1
# ELK3 = target: T6, ELK3 (Homo sapiens, UniProt P41970 1-407)
# T6 sequence: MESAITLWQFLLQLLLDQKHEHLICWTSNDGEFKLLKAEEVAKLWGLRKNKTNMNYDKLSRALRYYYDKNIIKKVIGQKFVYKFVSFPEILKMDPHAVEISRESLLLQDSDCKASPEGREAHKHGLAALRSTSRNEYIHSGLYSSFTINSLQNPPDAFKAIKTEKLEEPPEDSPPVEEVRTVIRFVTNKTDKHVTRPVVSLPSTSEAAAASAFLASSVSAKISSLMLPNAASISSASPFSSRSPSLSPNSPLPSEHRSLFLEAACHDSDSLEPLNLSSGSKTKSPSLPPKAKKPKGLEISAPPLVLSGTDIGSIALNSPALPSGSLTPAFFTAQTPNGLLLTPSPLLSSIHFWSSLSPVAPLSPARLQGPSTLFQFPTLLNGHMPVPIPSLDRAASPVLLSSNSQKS
# Procedure, shortened: as §1
sequence,measurement,setting,value
GTGTCC,binding signal,FLI1,"1.03 fold enrichment (6-mer frequency, TF over GST control)"
same,binding signal,ELK1,"1.07 fold enrichment (6-mer frequency, TF over GST control)"
same,binding signal,GABPA,"1.1 fold enrichment (6-mer frequency, TF over GST control)"
same,binding signal,ERG,"1.13 fold enrichment (6-mer frequency, TF over GST control)"
same,binding signal,ELF1,"1.1 fold enrichment (6-mer frequency, TF over GST control)"
same,binding signal,EHF,"1.08 fold enrichment (6-mer frequency, TF over GST control)"
same,binding signal,SPI1,"1.08 fold enrichment (6-mer frequency, TF over GST control)"
same,binding signal,SPIB,"1.13 fold enrichment (6-mer frequency, TF over GST control)"
same,binding signal,ELK3,"1.05 fold enrichment (6-mer frequency, TF over GST control)"
